Entries with a potency or affinity are not part of this list. Active and inactive are the calls of the source. How the calls were made is not given here.
Assay: cytotoxicity of synthesized analogs in Vero 76, SAR follow-up, cytotoxicity control for West Nile virus antiviral project, Vero 76 cells (AID 2414)
Settings: Vero 76 cells viability, cytotoxicity CC50; series mostly up to 66.6 µM

Row | SMILES | outcome
1 | COc1ccc(Cn2nc(C)cc2OC(=O)c2c(F)cccc2F)cc1 | inactive
2 | O=C(CSc1nc2ccccc2c(=O)n1-c1ccc(F)cc1F)Nc1ccc(N2CCOCC2)cc1 | inactive
3 | O=c1c2c(F)cccc2nc2n1CCC2 | inactive
4 | CCCCN(C(=O)c1ccccc1Cl)c1nc(-c2ccc(OC)cc2)cs1 | inactive
5 | COc1ccc(-c2csc(N(Cc3ccccc3)C(=O)c3ccccc3Cl)n2)cc1 | inactive
6 | O=c1c2cc([N+](=O)[O-])ccc2nc2n1CCC2 | inactive
7 | Cc1cccc2c(=O)n3c(nc12)CCC3 | inactive
8 | O=C(CSc1nc2ccccc2c(=O)n1-c1ccc(F)cc1)Nc1ccc2c(c1)OCCO2 | inactive
9 | O=C(CSc1nc2cccc(F)c2c(=O)n1-c1ccccc1)Nc1ccc2c(c1)CCC2 | inactive
10 | CC1(O)c2cc(Br)ccc2N=C2CCCN21 (centres undefined) | inactive
11 | COc1ccc(-c2csc(N(CCCBr)C(=O)c3ccccc3Cl)n2)cc1 | inactive
12 | Nc1ccc2nc3n(c(=O)c2c1)CCC3 | inactive
13 | COc1ccc(Cn2nc(C)cc2OC(=O)c2ccccc2)cc1 | inactive
14 | OC1c2cc(Cl)cc(Cl)c2N=C2CCCN21 (centres undefined) | inactive
15 | Cc1cccc2nc3n(c(=O)c12)CCC3 | inactive
16 | COc1ccccc1NC(=O)CSc1nc2ccccc2c(=O)n1-c1ccc(F)cc1 | inactive
17 | Cc1cc(OC(=O)c2c(F)cccc2F)n(Cc2ccccc2)n1 | inactive

Row | SMILES | outcome
18 | O=c1c2cc(Cl)cc(Cl)c2nc2n1CCC2 | inactive
19 | O=c1c2cccc(Cl)c2nc2n1CCC2 | inactive
20 | OC1c2c(F)cccc2N=C2CCCCCN21 (centres undefined) | inactive
21 | COc1ccc(-c2csc(N(C)C(=O)c3ccccc3Cl)n2)cc1 | inactive
22 | COc1ccc(Cn2nc(C)cc2OC(=O)c2c(F)ccc(C)c2F)cc1 | inactive
23 | Cc1ccc2nc3n(c(=O)c2c1)CCC3 | inactive
24 | COc1ccc(NC(=O)CSc2nc3ccccc3c(=O)n2-c2ccc(F)cc2)cc1 | inactive
25 | O=[N+]([O-])c1ccc2c(c1)C(O)N1CCCC1=N2 (centres undefined) | inactive
26 | O=C(CSc1nc2ccc(F)cc2c(=O)n1-c1ccccc1)Nc1ccc2c(c1)CCC2 | inactive
27 | OC1c2cc(I)ccc2N=C2CCCN21 (centres undefined) | inactive
28 | CC1CC(C)CN(C(=O)CSc2nc3ccccc3c(=O)n2-c2ccc(F)cc2)C1 (centres undefined) | inactive
29 | CC(=O)Nc1ccc2nc3n(c(=O)c2c1)CCC3 | inactive
30 | O=c1c2cc(I)ccc2nc2n1CCC2 | inactive
31 | OC1c2cc(Br)ccc2N=C2CCCCN21 (centres undefined) | inactive
32 | CCCN(C(=O)c1ccccc1Cl)c1nc(-c2ccc(OC)cc2)cs1 | inactive
33 | OC1c2c(F)cccc2N=C2CCCN21 (centres undefined) | inactive
34 | OC1c2c(F)cccc2N=C2CCCCN21 (centres undefined) | inactive
